Screening results from PubChem.
Anthrax LF prot: blocks Bacillus anthracis lethal factor protease. multiplex microsphere protease cleavage assay, LF. P15917. AID 588501. inhibition, % at 10 µM. actives 0.12% (n = 360,000)
Target sequence (P15917 whole entry, looked up): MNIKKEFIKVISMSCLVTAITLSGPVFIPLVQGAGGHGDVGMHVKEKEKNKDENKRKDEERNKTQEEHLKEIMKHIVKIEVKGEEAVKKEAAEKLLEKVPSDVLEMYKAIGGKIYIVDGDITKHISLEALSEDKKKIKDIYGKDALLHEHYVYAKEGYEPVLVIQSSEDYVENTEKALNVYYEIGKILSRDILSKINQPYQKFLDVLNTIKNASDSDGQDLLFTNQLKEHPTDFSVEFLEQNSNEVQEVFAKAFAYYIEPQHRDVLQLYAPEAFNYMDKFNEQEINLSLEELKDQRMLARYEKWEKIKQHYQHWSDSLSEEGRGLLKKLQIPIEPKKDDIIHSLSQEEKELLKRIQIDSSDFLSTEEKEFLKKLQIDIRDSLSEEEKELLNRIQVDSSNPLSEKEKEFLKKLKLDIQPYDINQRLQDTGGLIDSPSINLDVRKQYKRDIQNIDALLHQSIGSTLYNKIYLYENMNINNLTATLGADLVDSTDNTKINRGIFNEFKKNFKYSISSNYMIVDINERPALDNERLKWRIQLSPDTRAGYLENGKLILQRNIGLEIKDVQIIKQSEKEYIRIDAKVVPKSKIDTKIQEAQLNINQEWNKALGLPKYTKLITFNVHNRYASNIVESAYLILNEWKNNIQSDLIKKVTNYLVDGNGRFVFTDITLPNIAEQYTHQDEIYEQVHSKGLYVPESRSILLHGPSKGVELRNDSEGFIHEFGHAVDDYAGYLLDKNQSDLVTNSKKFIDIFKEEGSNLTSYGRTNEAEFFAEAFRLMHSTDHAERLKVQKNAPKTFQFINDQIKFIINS
Bead autofluor: flagged as autofluorescent in microsphere protease counterscreen. AID 624483. compound autofluorescence counterscreen, microsphere flow cytometry; stronger effect = higher value. fluorescence intensity (concentration not given with the values). actives 3.1% (n = 360,000); in the data active = fluorescence intensity above about 16000; inconclusive = no clear call, values can overlap the other calls
BoNT F protease: blocks Botulinum neurotoxin F light chain protease | inhibition, % at 10 µM | AID 588497 | Multiplex microsphere protease cleavage assay, flow cytometry | actives 0.22% (n = 360,000); in the data active = inhibition above about 35%, passing the limit was not always enough; inconclusive = no clear call, values can overlap the other calls
BoNT A protease: blocks Botulinum neurotoxin A light chain protease. multiplex microsphere protease substrate cleavage, flow cytometry. actives 0.17% (n = 360,000). AID 588499. inhibition, % at 10 µM
Hits are given with their value; – = inactive; ? = inconclusive. Sampled rows, rich in hits. Any-hit rate of the full collection: about 3.5%. Cut-off read from the data, not from the text of the source, unless noted: active = inhibition above about 30%; inconclusive = no clear call, values can overlap the other calls; inactive = below that.

SMILES	Anthrax LF prot	Bead autofluor	BoNT F protease	BoNT A protease
Cc1ccc(S(=O)(=O)N2CCN(C(=O)COC(=O)CC(C)c3ccccc3)CC2)c(C)c1 (stereo not drawn)	–	–	–	–
O=C(NCC1CCCO1)c1ccc(CS(=O)(=O)c2ccc(Br)cc2)o1 (stereo not drawn)	–	–	–	–
Cc1cc(S(=O)(=O)N2CCCC2)c(C)s1	–	20695	–	–
CC(=O)N1CCN(C(=O)c2cccc(S(=O)(=O)Nc3c(C)n(C)n(-c4ccccc4)c3=O)c2)CC1	–	–	–	–
Cc1ccc(C)c(NC(=O)CNS(=O)(=O)c2ccccc2)c1	–	16924	–	?
O=C(NC1CCCCC1)c1cc([N+](=O)[O-])ccc1N1CCCCC1	–	23223	–	–
CCOC(=O)c1nnn(-c2nonc2N)c1-c1ccc(C)cc1	–	–	–	–
N#Cc1ccc(COC(=O)c2ccc3c(=O)[nH]c(CN4CCOCC4)nc3c2)cc1	–	23349	–	–
COc1ccc(OC)c(N2C(=O)NC(=O)C3(Cc4cc(C)ccc4N(C)C3)C2=O)c1 (stereo not drawn)	–	16331	–	–
O=C(O)CSc1nnc(C2CC2)n1-c1ccccc1	–	–	–	–
O=C1CSc2ccc(C(=O)N3CCN(c4ccccn4)CC3)cc2N1	–	25914	–	?
O=c1c2ccccc2nc(N2CCCC2)n1-c1ccc(Cl)cc1	–	22940	–	–
COC(=O)c1nnn(-c2ccccc2)c1N	–	–	–	–
O=CNC1(c2ccccc2)CCCCC1	–	–	–	–
CN1CCN(S(=O)(=O)c2ccc(Cl)c(C(F)(F)F)c2)CC1	–	–	–	–
COc1ccc(NC(=O)COc2coc(CN3CCN(c4ccccc4)CC3)cc2=O)cc1	–	–	–	–
CCn1c(SCc2cccc(C(F)(F)F)c2)nnc1-c1ccco1	–	22937	–	–
CCOc1ccc2nc(SCC(=O)N3CCCc4ccccc43)sc2c1	–	21324	–	?
COC(=O)CSc1nnc(-c2ccc(S(=O)(=O)NCc3cccs3)cc2)o1	–	21213	–	–
COc1cc(CN2CCC(C(=O)N3CCN(c4ccccc4F)CC3)CC2)ccc1O	–	23648	–	–
O=C(Nn1c(C2CCC2)nc2ccccc2c1=O)C1CCC1	–	16974	–	–
COC(=O)CC1(c2ccc(OC)cc2)C(=O)c2ccccc2C1=O	–	–	?	?
Cc1ccccc1NC(=O)c1cnc2ccccn2c1=O	–	–	–	–
COc1ccc(/C=N/OCc2nc3c4c(ncn3n2)Oc2ccc3ccccc3c2C4c2ccccc2)cc1 (stereo not drawn)	–	23152	–	–
COc1ccccc1NC(=O)CN1CCC(c2nc3ccccc3[nH]2)CC1	–	–	–	–
SMILES	Anthrax LF prot	Bead autofluor	BoNT F protease	BoNT A protease
Cc1cc(-n2nnc3ccccc32)nc2ccccc12	–	17243	–	–
O=S(=O)(/N=C(/c1ccccc1)N1CCCCCC1)c1ccccc1	–	–	–	–
COc1ccccc1-n1cc([C@@H]2C[C@H]3CN(c4ccccc4)C(=O)[C@]34CCCN24)cn1	?	28945	?	?
Cn1ccnc1SCC(=O)Nc1cccc2ccccc12	–	19695	–	–
Cc1nn(Cc2ccccc2)c(C)c1NC(=O)c1cc(-c2ccc3c(c2)OCO3)on1	–	16514	–	?
Cc1nc2n[nH]c(N)c2c2c1COC(C)(C)C2	–	–	–	–
COc1cccc(/C=C/c2ccccn2)c1O	–	24116	–	–
Cc1ccc(N(Cc2ccccc2F)S(C)(=O)=O)c(C)c1	–	–	–	–
Cc1ccccc1N(Cc1ccccc1F)S(C)(=O)=O	–	23221	–	–
CCc1ccc(NCc2nc(-c3ccccc3)no2)cc1	–	–	–	–
CC(=O)NC1C(c2nc3ccccc3s2)=C(c2ccccc2)C(=O)N1c1ccc(C)cc1 (stereo not drawn)	–	–	–	–
Cc1cccc(N(C(=O)c2csnn2)C(C(=O)NC2CCCCC2)c2ccncc2)c1 (stereo not drawn)	–	–	–	–
O=C(CCl)Nc1cccc(Oc2ccccc2)c1	–	–	–	–
CN(C)CCCNC(=O)C(=O)NCC(c1cccs1)S(=O)(=O)c1ccc(F)cc1 (stereo not drawn)	–	?	–	–
O=C(Nn1c(C2CC2)nc2ccccc2c1=O)c1ccco1	–	20747	–	–
O=C(CNS(=O)(=O)c1ccccc1)Nc1ccccc1Br	–	–	–	–
N#Cc1cc(-c2ccc(Cl)cc2)cnc1Sc1ccccc1	–	–	–	–
CC1(C)CC(=O)C2=C(C1)N(Cc1ccc(F)cc1)C(=O)C2(NC(=O)c1cccnc1)C(F)(F)F (stereo not drawn)	–	20986	–	?
Cc1cc(C)cc(C(=O)N2CC(C)OC(C)C2)c1 (stereo not drawn)	–	22829	–	?
O=C1C2C3C=CC(C3)C2C(=O)N1c1cccc(N2C(=O)C3C4C=CC(C4)C3C2=O)n1 (stereo not drawn)	–	22915	–	–
Cc1ccc(S(=O)(=O)c2cnc(-c3ccccc3)nc2N2CCN(C)CC2)cc1	–	–	–	–
CCCCCn1c(CN2CCN(Cc3ccccc3)CC2)nc2c1c(=O)[nH]c(=O)n2C	–	22888	–	–
CC1CN(C2CCN(S(=O)(=O)Cc3ccccc3)CC2)CC(C)O1 (stereo not drawn)	–	22746	–	–
CCCCCCN=CC1=C(O)CC(C)(C)CC1=O	–	–	–	–
Cc1c(Cl)cccc1N(CC(=O)NC(C)c1ccccc1)S(C)(=O)=O (stereo not drawn)	–	?	?	–
SMILES	Anthrax LF prot	Bead autofluor	BoNT F protease	BoNT A protease
COc1ccccc1CN1CC(C(=O)NCCN2CCOC2=O)CCC1=O (stereo not drawn)	–	–	–	–
CCOc1ccc(NC(=O)CSc2nc3ccccc3nc2N2CC(C)OC(C)C2)cc1 (stereo not drawn)	–	–	–	–
COC(=O)c1ccc(C)c(NC(=O)c2nn(C)c(=O)c3ccccc23)c1	–	22678	–	?
CC(=O)N(C)C1=C(N2CCOCC2)C(=O)c2ccccc2C1=O	–	24878	–	–
Cc1nnc(NC(=O)CSc2nnc(C(C)NC(=O)c3ccccc3F)n2C)s1 (stereo not drawn)	–	–	–	–
Cc1ccc(NC(=O)c2cc(-n3cnnc3)ccc2Cl)cc1	–	16625	–	–
CC(C)CN1C(=O)c2ccc(NC(=O)c3ccco3)cc2C1=O	–	–	–	–
COc1ccccc1N1CCN(C(=O)CSc2nc(C)c(C)c(=O)[nH]2)CC1	–	–	–	–
CC(C)(C)NC(=O)c1ccc2c(c1)N(CC(=O)N1CCCC1)C(=O)C(C)(C)O2	–	–	–	–
O=C1CC(SCCc2nc3ccccc3[nH]2)C(=O)N1c1ccc(F)cc1 (stereo not drawn)	–	–	–	–
C[C@H](CO)N1C[C@H](C)[C@H](CN(C)Cc2ccc(Oc3ccccc3)cc2)Oc2cc(Br)ccc2S1(=O)=O	–	–	–	–
CCOC(=O)c1c(C)[nH]c(C(=O)COC(=O)c2ccccn2)c1C	–	19471	–	–
CSc1nnc(CCNC(=O)OC(C)(C)C)o1	–	–	?	–
